Bioassay records (PubChem BioAssay)
The sample as a whole holds a higher share of hits than the screen did.
BL2 CD40 inh: CD40 pathway inhibition in BL2 cells | hit rate 0.94% among 83,000 | BL2 NF-kB luciferase reporter, CD40L-induced, 4 h | inhibition, % at 10 µM;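 active means mean inhibition of at least 50% with a set share of replicates also reaching that level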
Numbers stand for hits; n = inactive; [ ] = another dose, or the depositor's remark.

SMILES	BL2 CD40 inh
O=C(NC(=S)/C(=C1\CCCCCN1)[N+](=O)[O-])c1ccccc1	72
CO[C@@H]1CN(C)C(=O)c2ccc(NS(C)(=O)=O)cc2OC[C@@H](C)N(C(=O)C2CCCC2)C[C@@H]1C	n
CCCN1[C@@H]2Cn3c(cccc3=O)[C@H]1[C@@H](C(=O)N[C@@H](C)c1ccccc1)[C@@H]2CO	n
COc1ccc(C#Cc2ccc([C@@H]3[C@@H](CO)N4CCCCN(C)C[C@H]34)cc2)cc1	n
COc1ccc(-c2ccc3c(c2)[C@@H]2[C@@H](CCN2C(=O)C2CC2)[C@@H](CO)N3C)cc1	n
COc1ccc(S(=O)(=O)N(C)C[C@@H]2Oc3c(NC(=O)Nc4c(C)noc4C)cccc3C(=O)N([C@@H](C)CO)C[C@@H]2C)cc1	n
N#C[C@@H]1[C@@H](c2ccccc2C2=CCCCC2)[C@@H](CO)N1C(=O)NC1CCCCC1	n
CCOC(=O)c1c(SCCN2CCCCC2)n(-c2ccccc2)c(=S)n(-c2ccccc2)c1=O	95
COc1ccc(C(=O)Nc2ccc(C(=O)c3ccccc3)cc2)cc1	n
CNC(=S)NN=C(C)CCCC(C)=NNC(=S)NC	71.2
NC1=C(Cl)C(=O)c2ccc(S(N)(=O)=O)cc2C1=O	60
Cc1ccc(S(=O)(=O)Nc2ccc3c(c2)C(=O)N([C@@H](C)CO)C[C@H](C)[C@@H](CN(C)S(=O)(=O)c2cccs2)OCCCC[C@H](C)O3)cc1	n
CCS(=O)(=O)N1CCCCN2[C@H](CO)[C@H](c3ccc(-c4ccc(C(=O)N(C)C)cc4)cc3)[C@@H]2C1	n
CC(=O)N1CCC(N(CCN2CCOCC2)C(=O)Nc2ccc(Cl)c(Cl)c2)CC1	n
O=C(Nc1ccc(Cl)c(Cl)c1)N[C@H]1CC[C@H](CCn2cc(C3CCCC3)nn2)O[C@@H]1CO	n
Nc1ncnc2c1ncn2CCNCCc1ccccc1	n
C=CC[n+]1c(/C=C2\C=Cc3cc(C)ccc3N2CC)ccc2ccccc21	65
COc1ccc(OC)c(NC(=O)CN(Cc2ccc(F)cc2)C2CCCCC2)c1	n
CN(C)c1ccc(C=C2C=C(c3ccccc3)OC2=O)cc1	n
CN1CCN(C(=O)C[C@@H]2CC[C@H]3[C@H](COc4ccc(NC(=O)c5cccs5)cc4C(=O)N3C)O2)CC1	n
COc1cccc(C(=O)Nc2ccc3c(c2)OC[C@@H](C)N(CCc2ccccc2)C[C@@H](C)[C@H](OC)CN(C)C3=O)c1	n
CO[C@@H](CN(C)S(=O)(=O)c1ccc(F)cc1)[C@H](C)CN(Cc1ccccc1Cl)[C@H](C)CO	n
COCC(=O)N1CC2(C1)[C@@H](c1ccccc1)[C@@H](CO)N2CCC(F)(F)F	n
CCCNC(=O)N1C[C@@H]2[C@H](c3ccccc31)[C@@H](CO)N2Cc1ccc2c(c1)OCO2	n
CC(=O)Nc1ccc2c(c1)C(=O)N(C)C[C@H](C)[C@@H](CN(C)C(=O)OC(C)(C)C)O2	n
SMILES	BL2 CD40 inh
Cc1cc(C(=O)COC(=O)c2ccc3c(c2)OCO3)c(C)n1Cc1cccs1	n
O=C(NC[C@@H]1[C@@H](c2ccccc2)[C@@H](CO)N1Cc1cccnc1)C1CCCC1	n
O=C(C1CC1)N1C[C@H]2[C@@H](c3ccccc31)[C@@H](CO)N2Cc1ccccc1Cl	n
CC(C)NC(=O)N(C)C[C@H]1Oc2c(NS(C)(=O)=O)cccc2C(=O)N(C)C[C@@H]1C	n
C[C@@H]1CN([C@H](C)CO)C(=O)CCCn2cc(nn2)CO[C@@H]1CN(C)C(=O)c1cc(-c2ccccc2)on1	n
Cc1cc(C(N)=O)c2ccccc2n1	n
CN(C(=O)Nc1ccc(S(=O)(=O)N(C)C)cc1)C1CCCCC1	n
CSCCC(NC(=O)OC(C)(C)C)C(=O)Oc1ccc2c(=O)c(-c3ccc4c(c3)OCCO4)coc2c1 (centres undefined)	n
C[C@@H]1CN([C@H](C)CO)C(=O)c2c(c3ccccc3n2C)-c2ccccc2CO[C@H]1CN(C)C(=O)Nc1cccc(F)c1	n
CO[C@H]1CN(C)C(=O)c2cc(NC(=O)c3nc4ccccc4s3)ccc2OC[C@@H](C)N(Cc2cccnc2)C[C@@H]1C	n
CCCC(=O)O[C@]1(C(=O)COC(C)=O)CC[C@H]2[C@@H]3C[C@H](F)C4=CC(=O)C=C[C@]4(C)[C@@]3(F)[C@@H](O)C[C@@]21C	56
O=C(Nc1cccc(S(=O)(=O)N2CCCCC2)c1)c1cccs1	n
Cc1ccc(-c2ccc(C3[C@@H]4CN(C(=O)Nc5ccc(C(F)(F)F)cc5)C[C@H]3N4)cc2)cc1 (some centres undefined)	n
O=C(Nc1cccc(N2C(=O)C=CC2=O)c1)c1cccs1	99
O=S(=O)(c1cccs1)N1CCCCN2[C@H](CO)[C@H](c3ccc(/C=C/c4ccccc4)cc3)[C@H]2C1	n
CNC[C@H]1Oc2ccc(NS(C)(=O)=O)cc2CC(=O)N(C)C[C@@H]1C	n
COc1ccc(S(=O)(=O)N(C)C[C@H]2OCc3ccccc3-c3c(n(C)c4ccccc34)C(=O)N([C@H](C)CO)C[C@@H]2C)cc1	n
C[C@@H]1CCCCO[C@H](CN(C)Cc2ccc(C(F)(F)F)cc2)[C@H](C)CN([C@@H](C)CO)C(=O)c2cc(NC(=O)NC3CCCCC3)ccc2O1	n
O=C(c1ccccn1)N1C[C@@H]2[C@H](c3ccccc31)[C@@H](CO)N2C(=O)Cc1ccccc1	n
CCOC(=O)c1nn(-c2ccc(F)cc2)c(=O)cc1OCC(=O)Nc1cccc(C)c1	n
CCN(CC(=O)Nc1ccccc1C(F)(F)F)C(=O)Cc1sc(C)nc1-c1ccc(F)cc1	n
c1ccc(CN2CCN(c3nc(-c4ccccn4)nc4ccccc34)CC2)cc1	n
O=[N+]([O-])c1cccc(/C=C/c2ccccn2)c1	n
Cc1ccc(S(=O)(=O)N2CCCC2CNC(=O)c2ccc3c(c2)OCO3)cc1 (centres undefined)	38
Cc1noc(/C=C/c2ccccn2)c1[N+](=O)[O-]	42
SMILES	BL2 CD40 inh
CC(C)n1cnc2c(NCc3ccccc3O)nc(NCCCO)nc21	n
CC(=O)Nc1ccc(C(=O)COC(=O)C2CC3CCCC(C2)C3=O)cc1 (centres undefined)	n
O=C(Nc1ccc2c(c1)OCCO2)c1ccc2ccccc2n1	n
O=C(COc1ccc2c(c1)OCO2)Nc1nnc(Cc2ccccc2)s1	n
COc1ccc2c3c([nH]c2c1)[C@@H](CO)N(C(=O)CN(C)C)CC31CN(CC2CC2)C1	n
CC[n+]1c(/C=C2/C=C(C)CC(C)(C)C2)sc2ccc(OC)cc21	80
O=C(C[C@H]1C[C@H]2c3cc(NC(=O)Nc4ccccc4)ccc3O[C@H]2[C@@H](CO)O1)NCc1ccccc1	n
CNC[C@@H]1Oc2ccc(N(C)C)cc2C(=O)N(C)C[C@H]1C	n
CN1C(=O)c2cc(NC(=O)C3CCCCC3)ccc2OC[C@@H]2O[C@@H](CC(=O)NC3CCCC3)CC[C@@H]21	n
C[C@H](CO)N1C[C@H](C)[C@H](CN(C)Cc2ccc(-c3ccccc3)cc2)Oc2c(NS(C)(=O)=O)cccc2C1=O	n
CCn1nccc1C(=O)Nc1nc2ccccc2n1CCN1CCCCC1	n
O=C(Nc1ccc2c(c1)CCC2)c1cccs1	n
CC(C)c1ccc(NC(=O)Nc2nc(C(N)COCc3ccccc3)cs2)cc1 (centres undefined)	57
CCOC(=O)C1CCN(c2ccc(-c3cccs3)nn2)CC1	57
O=C1c2ccccc2-c2nc3ccccc3nc21	n
COc1ccc(-c2cnc3n2CCCCC3)cc1	n
O=C(O)c1ccccc1O	n
